The record followed here is PubChem BioAssay AID1508600 (Functional Genomics Laboratory (NCATS/FGL), 2020).

About 3,700 (7%) of roughly 53,000 sequences were called active. This is one part of a sample in which actives are shown more often than they occur.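 Rule for the calls: active = gene knockdowns whose robust z-score for IL-1 alpha signal is at least 2 or at most -2, so actives lie on both sides; inactive = the rest.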

This assay is described as follows: Components of the Cytosolic LPS Sensing Pathway: Gene Identification via Genome-wide siRNA Screen.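 Note: robust z of the log signal after scaling to non-targeting control siRNA wells of the plate.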 To be noted: RAW264.7 macrophages, IL-1a HTRF, actives lie on both sides, screened at 100 nM (by protocol), cells primed 5 h with Pam3CSK4 first. The method in brief:
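Supernatant IL-1a by HTRF from RAW264.7 cells primed with Pam3CSK4 (5 hours) and transfected with LipidA (24 hour) after 48h siRNA knockdown at 100 nM; cell viability checked with CellTiter-Glo.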
Background: In TR-FRET formats the signal depends on donor and acceptor labels being close together.
For the sequence CGGCACUGACUUAUUGUUCTT against Olfr574, the z-score was 0.886 (inactive).

Take GGCUACCGAGACAAUGCUUTT against Pcmtd1: the z-score is 0.232 (inactive). For the sequence GGGCAAUGGAAGAAUUCCUTT against BC030500, the z-score was -1.69 (inactive). Take GGCUUUCCUCCAGAUAAACTT against Il6st: the z-score is -0.856 (inactive).

As to GCACUUUGUGCUAUAUAAGTT against Mapk14, the z-score was 0.616 (inactive).

With GGAAGAAGCAGAAGAACAUTT against Rpl12, the z-score was 2.55 (active). On to GGCUGUGCUCCUUGUUAGUTT against Olfr1143, for which the z-score is -0.083 (inactive).

As for GGGACUUGAUCUCCUGAGUTT against Krtap4-2, the z-score is -0.223 (inactive).

In the case of “CCGGAUUCGAGAGGUGAUGTT against Lrrc52”, the z-score was 0.0804 (inactive).

As to GCCCAGUACUCCGCUUACATT against Bhlhe23, the z-score was -2.03 (active). Take GGCCGAAGCAUCUUCAAGATT against Wdr24: the z-score is 1.88 (inactive).

For the sequence CCAGUCAACAAGAAUCAGATT against Rptn, the z-score was -0.105 (inactive).

For CGGGUGCUAAAAUGUCUAUTT against Khdrbs2, the z-score is 2.81 (active). Turning to CGGAGUUGGGAUUUACCAGTT against Pdia5, the z-score is -0.594 (inactive). To GGUUUUUCUAACUUUGGUCTT against Cdcp2 belongs -0.0176 (inactive). Regarding GGAGCCAGUGACAAUAAAUTT against Mtag2, the z-score was -1.1 (inactive). To GGUUUAGAAUGCAUAACAGTT against Dzank1 belongs -0.217 (inactive); to GGUUGCACUCAUCUUAAAATT against Zfp9, 1.59 (inactive).

For the sequence GGAUGUUUGCUCUUGAGCGTT against Isoc1, the z-score was -2.17 (active). In the case of GGAAUGGGCAGUAUGAGUUTT against Ocrl, the z-score was -1.73 (inactive). For the sequence GGUCAUCUUACAGUUUAAATT against Smap2, the z-score was 0.593 (inactive). GAACGGGUUACCAUGUGGUTT against Xkr9: the z-score was 0.546 (inactive). Turning to GGAUCUGAAGACAUGGAGATT against H2-M1, the z-score was 0.659 (inactive). GGUCCUAACCGACAUGUCUTT against Vrk1: the z-score is 0.305 (inactive). Consider GCGGAAGCGUGAAUCCAAATT against Tigd3, for which the z-score was 3.13 (active). Take GCAGAAUCGCUUCAGUUCUTT against Tmed6: the z-score is 0.49 (inactive). As to GGAACUACAACAGAAACGATT against Cep131, the z-score was -1.42 (inactive). To GCUCGAUUCAGAAAUCUACTT against Sgce belongs -0.735 (inactive). GCUCAAUUGUUCUUCUUUUTT against Olfr806: the z-score was -1.13 (inactive).

With GGCCUUUCACAACAUAAAATT against Chil6, the z-score was -0.808 (inactive). For GGAUUUUUACAGAGACAUGTT against Actr6, the z-score was -0.821 (inactive). Turning to GGCUCUAACUGUGAGAAGATT against Dll3, the z-score was -2.44 (active).

For the sequence GGCAUUCAGGAAGUUACUGTT against Krt75, the z-score was -1.63 (inactive). With CGGUUAAAAGCCCUCAGCATT against Olfr592, the z-score was -1.41 (inactive). With GGAAAUCCAACUUCUUUCATT against Ebf2, the z-score is 2.7 (active). Consider GGUCACAGAAUCGGUUUCATT against Cuta, for which the z-score is 1.02 (inactive). To GGGUUCGAGGAAAAGGAAGTT against Acsf3 belongs 0.65 (inactive); to GGACAAGGUCUUUAAUGUUTT against Fbxo3, -0.263 (inactive). Consider GGCCCAUGAUCCAUUUUGGTT against Prnp, for which the z-score is -2.07 (active). For the sequence GGAGUGGACUCACGUCUAATT against Med23, the z-score is 0.717 (inactive). As for GGAUGUGUCGGGAAAUGCUTT against Frmd5, the z-score is -1.7 (inactive).

As to GGUGAACGAUGUCAAUAAGTT against Pdxk, the z-score was -0.318 (inactive). To GGGAAGAAAGACUCAAACUTT against Dcdc2a belongs 0.919 (inactive); to GCUAUUCGUUUCUUAUAACTT against Slc19a3, 0.83 (inactive); to CGAGCUAUCCACUUAAUCATT against Irak3, -0.859 (inactive). To GGAGGUAACGCAUGUUACATT against 4930483J18Rik belongs 0.393 (inactive).

Regarding GUACGUCAAGAGCCUGCGUTT against Fam110a, the z-score was -2.65 (active).

Turning to “GCCAGCUACUCUCUUGAGATT against Olfr419”, the z-score is -1.03 (inactive).

As for GAUCUAGGACAGCUUAGAUTT against Avpr1b, the z-score is -0.955 (inactive). To GGCAAACCGACAGACUUCUTT against Riok1 belongs -0.033 (inactive); to CGGCCGUCAGCUUCUUUUATT against Olfr283, -0.204 (inactive). For GCUACAGGGAAGUAUUGAATT against Apc, the z-score is 2.05 (active). With CCAGUACCCGUCUGAAAAGTT against Olfr215, the z-score is -0.457 (inactive). Turning to CGGAAGUAAAAAGAACUACTT against Olfr1321, the z-score was 3.01 (active).

For GGAUUUAAGUGCCCGGUAUTT against Znrf2, the z-score was 1.34 (inactive).

In the case of GGAAGUUGUAGGAGAAAACTT against Rnf214, the z-score is -0.624 (inactive).

Consider GGAUUUGGGUUUUCUAUAATT against Cfb, for which the z-score is -0.0373 (inactive). As for GGAGAUUUUCCAGAGGCUGTT against Josd1, the z-score was -2.24 (active). For CCAAUUACGGAGAUUGGAATT against Tspan6, the z-score is -0.803 (inactive).

Regarding GCCAAAAAAGCUGUCAGUUTT against Nkx2-3, the z-score is -1.11 (inactive). GCUAAAAAUGGUUGUGUGATT against Six3os1: the z-score is -1.62 (inactive).

GGCUGCUGACAUUUUCAUCTT against Lrrc28: the z-score is 1.53 (inactive).

In the case of GGAAACCUGCAUCCUAUGATT against Olfr195, the z-score is -0.196 (inactive). To GCUCAUGCAUGGCUGUACATT against Gbp9 belongs 0.603 (inactive). Turning to GGAGCUGUUGAAAGAAUAUTT against Relt, the z-score was 2.63 (active). For GUUUGAGUCUGGAGACGUGTT against Commd4 the value was 0.917 (inactive); for GCUGGUAUGACCAAGAGAATT against Mutyh, 0.679 (inactive). As to GGGCUGUUCUACUUAGUUATT against N6amt1, the z-score was 0.573 (inactive). For the sequence GAGUACCAGCUGUUGUUCATT against Olfr392, the z-score was 4.22 (active).
